Results as given in article PMC4336329 (PLoS ONE, 2015).
Screen size: about 310,000 compounds; about 14,000 (4.5%) showed an effect of 50% or more. Effects have a minus sign here. For the sample, strong results were picked, then their nearest neighbours and some compounds at random.

molecular target: human ether-à-go-go-related gene (hERG) potassium channel (human, UniProt Q12809); experiment: primary screen, population patch clamp on CHO cells stably expressing hERG; higher = less effect of the substance
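Further: peak tail current of the secondary pulse compared with the same well before compound.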

human ether-à-go-go-related gene (hERG) potassium channel, sequence (Q12809 whole entry, looked up): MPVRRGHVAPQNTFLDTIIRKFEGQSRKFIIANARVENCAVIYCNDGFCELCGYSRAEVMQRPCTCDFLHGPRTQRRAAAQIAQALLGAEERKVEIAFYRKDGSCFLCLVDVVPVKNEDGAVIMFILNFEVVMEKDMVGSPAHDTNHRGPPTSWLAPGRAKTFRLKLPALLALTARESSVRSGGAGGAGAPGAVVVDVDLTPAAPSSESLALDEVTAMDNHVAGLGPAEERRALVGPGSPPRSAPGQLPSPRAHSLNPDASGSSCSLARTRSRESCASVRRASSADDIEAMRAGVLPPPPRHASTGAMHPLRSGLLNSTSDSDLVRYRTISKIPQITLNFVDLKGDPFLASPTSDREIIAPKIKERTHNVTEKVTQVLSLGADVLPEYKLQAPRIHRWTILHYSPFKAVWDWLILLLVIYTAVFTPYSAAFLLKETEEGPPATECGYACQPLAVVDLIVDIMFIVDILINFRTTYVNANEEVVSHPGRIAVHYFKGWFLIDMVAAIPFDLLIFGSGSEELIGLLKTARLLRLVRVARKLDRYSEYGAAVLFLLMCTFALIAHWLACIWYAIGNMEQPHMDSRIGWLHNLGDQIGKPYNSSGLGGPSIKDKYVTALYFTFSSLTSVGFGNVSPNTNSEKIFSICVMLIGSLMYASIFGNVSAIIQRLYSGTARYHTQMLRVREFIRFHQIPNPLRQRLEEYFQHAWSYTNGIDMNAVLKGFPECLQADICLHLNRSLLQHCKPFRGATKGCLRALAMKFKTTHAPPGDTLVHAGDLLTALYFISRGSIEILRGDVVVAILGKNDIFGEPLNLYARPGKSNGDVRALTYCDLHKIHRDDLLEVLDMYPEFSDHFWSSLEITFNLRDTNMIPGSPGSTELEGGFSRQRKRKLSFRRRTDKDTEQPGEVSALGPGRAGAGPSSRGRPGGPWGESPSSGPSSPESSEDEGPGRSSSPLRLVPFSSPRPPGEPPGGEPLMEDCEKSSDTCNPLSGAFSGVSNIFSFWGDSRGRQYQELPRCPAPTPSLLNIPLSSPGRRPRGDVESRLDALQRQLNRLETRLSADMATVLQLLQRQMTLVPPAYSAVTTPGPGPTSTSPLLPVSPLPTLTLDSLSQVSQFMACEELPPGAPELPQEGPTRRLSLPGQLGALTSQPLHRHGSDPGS

SMILES | hERG current change (%, negative = inhibition) at 10uM
CCOc1ccc(NC(=O)Cn2nc(C(N)=O)c3ccccc3c2=O)cc1S(=O)(=O)N1CCCC1 | 0.537%
O=C(NCCc1ccccc1)C(=O)NCC(c1ccco1)N1CCOCC1 (stereo not shown) | 23.8%
COc1ccc(/C=C(/NC(=O)c2ccc(C)cc2)C(=O)NCc2ccncc2)cc1 | -66.2%
CCCN1C2=NCCN2c2ccccc21.Cl | -9.75%
C/C(=N\Nc1nc2ccccc2[nH]1)c1ccc(C)o1 | -17.7%
COc1ccc(-c2ccc(SCC(=O)c3ccccc3)nn2)cc1OC | -15.7%
O=C1CCC(C(=O)N2CCC(CO)(Cc3ccc(Cl)cc3)CC2)=NN1 | -32.5%
CC1(OC(=O)CCc2ccccc2)C(=O)C=C2C=C(c3ccc(C#N)cc3)N(CCN3CCOCC3)C=C2C1=O (stereo not shown) | -49.9%
CCn1c(N2CCN(C(=S)NCC(C)C)CC2)nc2ccccc21 | -30.4%
O=C(CN1CCN(S(=O)(=O)N2CCCCC2)CC1)Nc1cc(Cl)cc(Cl)c1 | -32.5%
O=S(=O)(NCCCCCNS(=O)(=O)c1ccccc1)c1ccccc1 | -2.98%
O=c1oc2c3c4c(cc2c2c1CCC2)OCCN4CCC3 | -0.13%
CC(C)Cc1ccc(C(C)C(=O)Nc2nccs2)cc1 (stereo not shown) | -1.33%
COCC(C)n1c(SCC(=O)Nc2oc(C)c3c(C)n[nH]c(=O)c23)nc2ccccc2c1=O (stereo not shown) | 6.9%
CCn1c(COc2ccc(Cl)cc2)nnc1SCc1nc2ccccc2[nH]1 | -17.7%
Cc1cccc(C(=O)Oc2ccccc2C(=O)N2CCOCC2)c1 | -8.06%
CC1(C)CC(NC(=O)c2ccc(Cl)c(S(=O)(=O)N(Cc3ccccc3)c3ccccc3)c2)CC(C)(C)N1 | -62.3%
COc1cc2nc(-c3cccs3)oc(=O)c2cc1OC | 4.77%
N#Cc1c(NC(=O)CSc2nc(-c3ccco3)cc(C(F)(F)F)n2)sc2c1CCCC2 | 12.3%
N#Cc1cc2c(=O)n3ccccc3nc2n(Cc2cccnc2)c1=O | -21%
COc1ccc2cc(CN(Cc3ccco3)Cc3nnnn3C3CCCCC3)c(=O)[nH]c2c1 | -19.4%
CSc1ccccc1NC(=O)CSCc1ccc(C)cc1 | -7.79%

SMILES | hERG current change (%, negative = inhibition) at 10uM
Clc1ccccc1-c1ccc(/C=N/n2cnnc2)o1 | -24.1%
COc1cc(F)ccc1CN1CCC(n2nccc2NC(=O)C2CCOC2)CC1 (stereo not shown) | -14.5%
COc1ccc(CNC(=O)[C@H](C)NC(=O)N2CCn3c2nc2ccccc23)cc1 | -57.7%
Cc1ccc(-c2ccc(S(=O)(=O)NCC3CCCO3)cc2)cc1 (stereo not shown) | 26.2%
NC(=O)c1ccc(NC(=O)CSc2nnc(C3CCCCC3)n2N)cc1 | 18%
CCOC(=O)C1CCCN(c2c(N3CCN(C4CCCCC4)CC3)c(=O)c2=O)C1 (stereo not shown) | -55.8%
COc1cc(C=O)ccc1OCCCOc1ccc([N+](=O)[O-])cc1 | -10.8%
CC(=O)NN1C(=O)c2ccccc2NC1c1ccco1 (stereo not shown) | 15.7%
Cl.c1ccc(CCNCc2ccccc2)cc1 | -9.4%
O=C(OCn1ncc(Br)c(Br)c1=O)c1c(F)cccc1F | 14.9%
N/C(=N\OC(=O)COc1ccc(Cl)cc1Br)c1cccnc1 | -8.3%
Cc1ccc(S(=O)(=O)N(C)C)cc1NC(=O)CN1C(=O)NC(Cc2ccccc2)C1=O (stereo not shown) | 8.61%
COc1ccc(-c2noc(C(=O)NCc3ccccc3Cl)n2)cc1OC | 0.607%
COc1ccc(Cc2ccc(OC)c(N)c2)cc1N | -52.6%
O=C(OCN1C(=O)c2ccccc2C1=O)c1cccc(S(=O)(=O)N2CCOCC2)c1 | -3.06%
Cc1cc2nc(/N=C(\N)NC(=O)N3c4ccccc4Sc4ccccc43)nc(C)c2cc1C | -38.9%
O=C(NCC1CCCO1)c1ccc2c(=O)n(CC3CCCO3)c(=S)[nH]c2c1 (stereo not shown) | 6.52%
CCCn1cnc2cc(NCc3ccc(Br)cc3)ccc21 | -73.9%
Cc1ccc(-c2ncccc2OC(=O)C23CC4CC(CC(C4)C2)C3)cc1.Cl | 12%
O=[N+]([O-])c1ccc(N2CCN(c3ccccc3F)CC2)c(S(=O)(=O)N2CCOCC2)c1 | -5.12%
COC(=O)N/N=C\c1ccc(-c2cc(Cl)c(Cl)cc2Cl)o1 | -1.58%
